# From PubChem BioAssay (NCI)
# “And” between values parts separate entries of the source, which are not always exact repeats. Equal entries are not always repeated. Compounds without any hit were thinned out: in the full panel of roughly 83,000, 20% have a hit.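 Growth was measured after 48 h exposure to one concentration of compound in 96-well plates. Values under 10 count as active.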 Unmarked numbers belong to inactive results. The source made the active and inactive calls.
# Columns and labels:
# Experiment in all cases: NCI-60 one-dose screen, 48 h (100 = growth as untreated, 0 = no growth, -100 = all killed)
# [1] = tested on: HCT-15 colon
# [2] = tested on: HT29 colon
# [3] = tested on: SNB-75 CNS
# [4] = tested on: SNB-19 CNS
# [5] = tested on: U251 CNS
# [6] = tested on: PC-3 prostate
# [7] = tested on: SK-MEL-5 melanoma
# [8] = tested on: UACC-62 melanoma
# [9] = tested on: LOX IMVI melanoma
# [10] = tested on: SK-MEL-28 melanoma; conditions: 10 µM
structure (smiles),measurement,setting,value
COc1cccc(C(c2cc3c(cc2O)OCO3)N2CCOCC2)c1OC (centres undefined),growth,[1]; 10 µM,97.4%
same,growth,[2]; 10 µM,106%
same,growth,[3]; 10 µM,91.2%
same,growth,[4]; 10 µM,98.5%
same,growth,[5]; 10 µM,101%
same,growth,[6]; 10 µM,95.7%
same,growth,[7]; 10 µM,99.1%
same,growth,[8]; 10 µM,95.3%
same,growth,[9]; 10 µM,97.3%
S=C1SCN(CCc2ccccc2)CN1CCc1ccccc1,growth,[1]; 10 µM,95.1%
same,growth,[2]; 10 µM,95.8%
same,growth,[3]; 10 µM,87.5%
same,growth,[4]; 10 µM,105%
same,growth,[5]; 10 µM,91.3%
same,growth,[6]; 10 µM,93.6%
same,growth,[7]; 10 µM,89%
same,growth,[8]; 10 µM,94.9%
same,growth,[9]; 10 µM,90.9%
same,growth,[10],92.4%
C=C1N(C)c2ccc(Cl)cc2C1(C)C,growth,[1]; 10 µM,106%
same,growth,[2]; 10 µM,35.7%
same,growth,[3]; 10 µM,62%
same,growth,[4]; 10 µM,55.1%
same,growth,[5]; 10 µM,22.8%
same,growth,[6]; 10 µM,32.9%
same,growth,[7]; 10 µM,90.5%
same,growth,[8]; 10 µM,69.5%
same,growth,[9]; 10 µM,51.9%
same,growth,[10],84.5%
Cn1c2nc3ccccc3c-2nc2ccccc21,growth,[1]; 10 µM,94.9% and 85.2%
same,growth,[2]; 10 µM,99.7% and 103%
same,growth,[3]; 10 µM,101% and 81.1%
same,growth,[4]; 10 µM,88.8% and 82.8%
same,growth,[5]; 10 µM,91.4% and 90.2%
same,growth,[6]; 10 µM,95.4% and 99.7%
same,growth,[7]; 10 µM,82.5% and 65.6%
same,growth,[8]; 10 µM,87.4% and 91.2%
same,growth,[9]; 10 µM,99.5% and 86.1%
same,growth,[10],113% and 106%
Cc1cc(O)c2c(c1O)C(=O)C13C(=C2O)C(=O)C2C(O)C1C1C(O)C3C(=O)C3=C(O)c4c(O)cc(C)c(O)c4C(=O)C321 (centres undefined),growth,[1]; 10 µM,16.4%
same,growth,[2]; 10 µM,3.7% (active)
same,growth,[3]; 10 µM,20%
same,growth,[4]; 10 µM,5.61% (active)
same,growth,[5]; 10 µM,12.3%
same,growth,[6]; 10 µM,10.3%
same,growth,[7]; 10 µM,-74.9% (active)
same,growth,[8]; 10 µM,-48.1% (active)
same,growth,[9]; 10 µM,7.97% (active)
same,growth,[10],9.99% (active)
O=C1C(Cl)=C(Cl)C(Cl)(Cl)C(Cl)C1(Cl)Cl (centres undefined),growth,[1]; 10 µM,91.3%
same,growth,[2]; 10 µM,99.5%
same,growth,[3]; 10 µM,88.9%
same,growth,[4]; 10 µM,108%
same,growth,[5]; 10 µM,103%
same,growth,[6]; 10 µM,101%
same,growth,[7]; 10 µM,106%
same,growth,[8]; 10 µM,98.7%
same,growth,[9]; 10 µM,96.2%
same,growth,[10],114%
O=C1c2cccc3cc([N+](=O)[O-])cc(c23)C(=O)N1CCN1CCCC1,growth,[1]; 10 µM,-7.27% (active)
same,growth,[2]; 10 µM,2.59% (active)
same,growth,[3]; 10 µM,-15.1% (active)
same,growth,[4]; 10 µM,-0.129% (active)
same,growth,[5]; 10 µM,-12.3% (active)
same,growth,[6]; 10 µM,14.4%
same,growth,[7]; 10 µM,-88.6% (active)
same,growth,[8]; 10 µM,-66.1% (active)
same,growth,[9]; 10 µM,-65.9% (active)
same,growth,[10],-36.5% (active)
Cn1ncc2cc3c(Nc4ccc(Cl)cc4)cccc3nc21,growth,[1]; 10 µM,88.1%
same,growth,[2]; 10 µM,78.7%
same,growth,[3]; 10 µM,97.2%
same,growth,[4]; 10 µM,99.3%
same,growth,[5]; 10 µM,81.2%
same,growth,[6]; 10 µM,79.8%
same,growth,[7]; 10 µM,82.1%
same,growth,[8]; 10 µM,98.6%
same,growth,[9]; 10 µM,87%
same,growth,[10],95.8%
COc1ccc2oc(-c3ccc(Cl)cc3)c(N3CCN(C)CC3)c2c1,growth,[1]; 10 µM,28.9%
same,growth,[2]; 10 µM,-1.44% (active)
same,growth,[3]; 10 µM,18.3%
same,growth,[4]; 10 µM,48.6%
same,growth,[5]; 10 µM,20.1%
same,growth,[6]; 10 µM,4.07% (active)
same,growth,[7]; 10 µM,-14.8% (active)
same,growth,[8]; 10 µM,-52.6% (active)
same,growth,[9]; 10 µM,-87.5% (active)
same,growth,[10],-12.3% (active)
CCC(C)(c1ccc(O)c(C)c1)c1ccc(O)c(C)c1,growth,[1]; 10 µM,99.1%
same,growth,[2]; 10 µM,104%
same,growth,[3]; 10 µM,64.8%
same,growth,[4]; 10 µM,105%
same,growth,[5]; 10 µM,94.4%
same,growth,[6]; 10 µM,86.1%
same,growth,[7]; 10 µM,95.2%
same,growth,[8]; 10 µM,68.9%
same,growth,[9]; 10 µM,104%
same,growth,[10],133%
O=Nc1ccc(Nc2ccccc2)cc1,growth,[1]; 10 µM,81.2%
same,growth,[2]; 10 µM,95.1%
same,growth,[3]; 10 µM,80.4%
same,growth,[4]; 10 µM,98.3%
same,growth,[5]; 10 µM,87.8%
same,growth,[6]; 10 µM,82.8%
same,growth,[7]; 10 µM,87.9%
same,growth,[8]; 10 µM,96.9%
same,growth,[9]; 10 µM,23.5%
same,growth,[10],120%
S=P(N1CC1)(N1CC1)N1CC1,growth,[1]; 10 µM,106% and 84.9%
same,growth,[1]; 100 µM,57.5%
same,growth,[2]; 10 µM,99.6% and 83.1%
same,growth,[2]; 100 µM,54.6%
same,growth,[3]; 10 µM,109% and 69%
same,growth,[3]; 100 µM,43.2%
same,growth,[4]; 10 µM,102% and 101%
same,growth,[4]; 100 µM,37.3%
same,growth,[5]; 10 µM,105% and 84.1%
same,growth,[5]; 100 µM,43.7%
same,growth,[6]; 10 µM,97.5% and 90.9%
same,growth,[6]; 100 µM,52.7%
same,growth,[7]; 10 µM,96.9% and 92.8%
same,growth,[7]; 100 µM,48.6%
same,growth,[8]; 10 µM,100% and 71.7%
same,growth,[8]; 100 µM,37.1%
same,growth,[9]; 10 µM,99.2% and 80.5%
same,growth,[9]; 100 µM,33%
same,growth,[10],131% and 116%
CO[C@@]12[C@H](COC(N)=O)C3=C(C(=O)C(C)=C(N)C3=O)N1C[C@@H]1N[C@@H]12,growth,[8]; 25 µM,-83.6% (active) and -100% (active)
